Measurements as given in PubChem BioAssay (EPA / NIEHS).
Several values for one entry are separate records, joined by “and”; a condition that tells them apart may be missing. Identical values can stand only once. Some compounds were tested as several samples or in several runs, with calls that do not always agree. Activity calls are given as the source filed them. The calls were made as follows: active = hit-call score of the fitted dose curve at least 0.9, where 1 is the maximum; inactive = score below 0.9.

Assays:
[1] = target: Hepatocyte nuclear factor 6 (Homo sapiens) (UniProt Q9UBC0); assay: ATG_HNF6_CIS: Attagene CIS-FACTORIAL HepG2 Assay for human Hepatocyte Nuclear Factor 6 (HNF6) (AID 2282952); conditions: HepG2 Attagene cis-factorial HNF6 reporter transcription; actives raise or lower the signal
Outline: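 HepG2 cells transiently transfected with cis-element-driven multiple reporter transcription units, dosed 24 h; reporter mRNA quantified by RT-PCR, FAM primer extension, HpaI digestion and capillary electrophoresis; bidirectional fit versus DMSO baseline.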

[2] = ATG_RORE_CIS: Attagene CIS-FACTORIAL HepG2 Assay for human RAR-related Orphan Receptor Element (RORE) (AID 2282959); conditions: HepG2 Attagene cis-factorial RORE reporter, mRNA; actives raise or lower the signal
Outline: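 Measured here: transcript induction of a cis-regulated reporter in HepG2 cells transiently transfected via FuGene 6. After 24 h, RNA was processed by RT-PCR and fluorescent capillary electrophoresis; DMSO defined baseline activity.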

[3] = ATG_Oct_MLP_CIS: Attagene CIS-FACTORIAL HepG2 Assay for human Octamer-Binding Transcription Factor (Oct) (AID 2282993); conditions: HepG2 Attagene cis-factorial Oct reporter, mRNA; actives raise or lower the signal
Outline: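 Transient MRTU transfection of HepG2 → 24 h compound treatment → RNA isolation, reverse transcription, PCR → 6-FAM primer extension, HpaI digest → capillary electrophoresis. Activity fitted both directions against DMSO.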

[4] = BSK_3C_uPAR: BioMAP Diversity Plus: 3C Assay for Urokinase-type plasminogen activator receptor (uPAR) Biomarker Activity (AID 2282998); conditions: BioMAP 3C HUVEC, uPAR biomarker ELISA; actives raise or lower the signal
Outline: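 ELISA readout of uPAR on human vascular endothelium (umbilical vein primary cells), taken 24 h after chemical dosing. Increases and decreases are both fitted relative to DMSO vehicle.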

[5] = BSK_4H_Eotaxin3: BioMAP Diversity Plus: 4H Assay for Eotaxin 3 Biomarker Activity (AID 2283000); conditions: primary human endothelial cells (HUVEC); actives raise or lower the signal
Outline: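 HUVEC, 24 h post-dose, ELISA for Eotaxin-3/CCL26. Gain or loss of signal fitted bidirectionally vs DMSO baseline.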

[6] = read-out: Interleukin-1 alpha (IL1a), IL1A (gene 3552); assay: BSK_BE3C_IL1a: BioMAP Diversity Plus: BE3C Assay for Interleukin-1 alpha (IL1a) Biomarker Activity (AID 2283016); conditions: primary human bronchial epithelial cells; actives raise or lower the signal
Outline: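 BE3C primary human bronchial epithelium; cpd 24 h; IL-1a by ELISA; bidirectional fit vs DMSO; parallel SRB (0.1% SRB, 10% TCA fix, 560 nm) for cytotoxicity.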

[7] = read-out: Tissue Factor, F3 (gene 2152); assay: BSK_CASM3C_TissueFactor: BioMAP Diversity Plus: CASM3C Assay for Tissue Factor Biomarker Activity (AID 2283052); conditions: primary human coronary artery smooth muscle cells; actives raise or lower the signal;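 also: cell surface tissue factor protein level read by ELISA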
[8] = read-out: Urokinase-type plasminogen activator receptor (uPAR), PLAUR (gene 5329); assay: BSK_CASM3C_uPAR: BioMAP Diversity Plus: CASM3C Assay for Urokinase-type plasminogen activator receptor (uPAR) Biomarker Activity (AID 2283054); conditions: primary human coronary artery smooth muscle cells; actives raise or lower the signal;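 also: cell-surface uPAR protein level quantified by ELISA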
[9] = read-out: Collagen III, COL3A1 (gene 1281); assay: BSK_hDFCGF_CollagenIII: BioMAP Diversity Plus: hDFCGF Assay for Collagen III Biomarker Activity (AID 2283056); conditions: primary human foreskin fibroblasts; actives raise or lower the signal
Outline: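 Human foreskin primary fibroblasts were exposed to test chemicals for 24 h, after which collagen III was quantified by ELISA. Activity was fitted bidirectionally against DMSO as negative control and baseline.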

[10] = read-out: Epidermal growth factor receptor (EGFR), EGFR (gene 1956); assay: BSK_hDFCGF_EGFR: BioMAP Diversity Plus: hDFCGF Assay for Epidermal growth factor receptor (EGFR) Biomarker Activity (AID 2283057); conditions: primary human foreskin fibroblasts; actives raise or lower the signal
Outline: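 hDFCGF system, primary human foreskin fibroblasts; compound 24 h; EGFR measured by ELISA; DMSO = negative control/baseline; bidirectional fitting.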

[11] = read-out: Vascular cell adhesion molecule 1 (VCAM1), VCAM1 (gene 7412); assay: BSK_hDFCGF_VCAM1: BioMAP Diversity Plus: hDFCGF Assay for Vascular cell adhesion molecule 1 (VCAM1) Biomarker Activity (AID 2283065); conditions: primary human foreskin fibroblasts; actives raise or lower the signal;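 as to AC50: VCAM-1 protein level quantified by ELISA after 24 h chemical exposure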
Outline: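 Primary human foreskin fibroblasts (hDFCGF system) were dosed with chemical and VCAM-1 was measured by ELISA 24 h later. Bidirectional curve fitting used DMSO as negative control and activity baseline.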

[12] = read-out: Intercellular Adhesion Molecule 1 (ICAM1), ICAM1 (gene 3383); assay: BSK_KF3CT_ICAM1: BioMAP Diversity Plus: KF3CT Assay for Intercellular Adhesion Molecule 1 (ICAM1) Biomarker Activity (AID 2283067); conditions: primary human keratinocytes with fibroblasts; actives raise or lower the signal
Outline: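 Human keratinocyte plus foreskin fibroblast primary co-culture was exposed to chemical for 24 h. ICAM-1 was then quantified by ELISA, and the data were fit bidirectionally against DMSO as the negative control and baseline.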

[13] = read-out: E-selectin (Homo sapiens) (UniProt P16581); assay: BSK_LPS_Eselectin: BioMAP Diversity Plus: LPS Assay for Eselectin Biomarker Activity (AID 2283077); conditions: primary human HUVEC with PBMC; actives raise or lower the signal
Outline: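 Human umbilical vein endothelial cells co-cultured with peripheral blood mononuclear cells under LPS stimulation; E-selectin measured by ELISA 24 h after chemical dosing. Activity fitted bidirectionally against DMSO as negative control and baseline.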

[14] = read-out: Interleukin-1 alpha (IL1a), IL1A (gene 3552); assay: BSK_LPS_IL1a: BioMAP Diversity Plus: LPS Assay for Interleukin-1 alpha (IL1a) Biomarker Activity (AID 2283080); conditions: primary human HUVEC with PBMC; actives raise or lower the signal
Outline: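 Human umbilical vein endothelial cells co-cultured with peripheral blood mononuclear cells were LPS-stimulated and exposed to test chemicals for 24 h. IL-1 alpha was quantified by ELISA, with bidirectional curve fitting against DMSO as the negative control and baseline.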

[15] = read-out: Monocyte Chemoattractant Protein-1 (MCP1), CCL2 (gene 6347); assay: BSK_LPS_MCP1: BioMAP Diversity Plus: LPS Assay for Monocyte Chemoattractant Protein-1 (MCP1) Biomarker Activity (AID 2283081); conditions: primary human HUVEC with PBMC; actives raise or lower the signal;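 as to AC50: co-culture stimulated with LPS; secreted MCP-1 protein quantified by ELISA in culture supernatant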
Outline: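 HUVEC plus PBMC co-culture (human primary cells, LPS system) exposed to test chemical for 24 h; MCP-1 measured by ELISA. Bidirectional curve fitting against DMSO baseline; parallel SRB total-protein staining flags overt cytotoxicity.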

[16] = BSK_LPS_PGE2: BioMAP Diversity Plus: LPS Assay for Prostaglandin E2 (PGE2) Biomarker Activity (AID 2283082); conditions: primary human HUVEC with PBMC; actives raise or lower the signal;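 as to AC50: secreted prostaglandin E2 measured by ELISA in LPS-stimulated co-culture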
Outline: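 LPS-activated HUVEC/PBMC co-culture; cmpd dosed, 24 h; PGE2 by ELISA; bidirectional fit vs DMSO; SRB (0.1%, TCA-fixed, 560 nm) in parallel plates for overt cytotox.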

[17] = read-out: Macrophage colony-stimulating factor (MCSF), CSF1 (gene 1435); assay: BSK_LPS_MCSF: BioMAP Diversity Plus: LPS Assay for Macrophage colony-stimulating factor (MCSF) Biomarker Activity (AID 2283083); conditions: primary human HUVEC with PBMC; actives raise or lower the signal
Outline: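 Human umbilical vein endothelial cells co-cultured with peripheral blood mononuclear cells were exposed to compound for 24 h. M-CSF levels were measured by ELISA, and bidirectional curve fitting used DMSO as the negative control and baseline.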

CD69, CD69 (gene 969) = assay: BSK_SAg_CD69: BioMAP Diversity Plus: SAg Assay for CD69 Biomarker Activity (AID 2283089); conditions: primary human HUVEC with PBMC; actives raise or lower the signal;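 as to AC50: cell surface CD69 protein quantified by ELISA with fluorescence detection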
Outline: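 HUVEC co-cultured with PBMC were dosed with chemical, and CD69 was measured by ELISA with fluorescence read-out 24 h later. Bidirectional curve fitting used DMSO as negative control and activity baseline.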

[18] = BSK_SAg_PBMCCytotoxicity: PBMC Cytotoxicity Assessment in the BioMAP Diversity Plus: SAg Assay (AID 2283093); conditions: primary human HUVEC with PBMC;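 also: PBMC viability measured as Alamar Blue reduction fluorescence at 546/580 nm; fitted both ways against DMSO so a hit may be loss or gain of signal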;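 as to AC50: PBMC superantigen activated with SEB plus TSST-1 one hour after compound addition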
Outline: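 Compound added to 75,000 PBMC/well for 1 h; SEB and TSST-1 then added at 20 ng/mL final each; 90 h incubation; Alamar Blue 6 h; read 546/580 nm ex/em. Activity fitted bidirectionally relative to DMSO baseline.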

[19] = read-out: Monocyte Chemoattractant Protein-1 (MCP1), CCL2 (gene 6347); assay: BSK_hDFCGF_MCP1: BioMAP Diversity Plus: hDFCGF Assay for Monocyte Chemoattractant Protein-1 (MCP1) Biomarker Activity (AID 2284285); conditions: primary human foreskin fibroblasts
Outline: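 Human foreskin fibroblasts (hDFCGF system) were exposed to compound and secreted MCP-1 was measured by ELISA after 24 hours. Activity was fitted relative to DMSO. Cytotoxicity was checked by SRB total-protein staining in parallel cultures.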

Measured: AC50

Sequence of Hepatocyte nuclear factor 6 (Homo sapiens) (Q9UBC0 whole entry, looked up): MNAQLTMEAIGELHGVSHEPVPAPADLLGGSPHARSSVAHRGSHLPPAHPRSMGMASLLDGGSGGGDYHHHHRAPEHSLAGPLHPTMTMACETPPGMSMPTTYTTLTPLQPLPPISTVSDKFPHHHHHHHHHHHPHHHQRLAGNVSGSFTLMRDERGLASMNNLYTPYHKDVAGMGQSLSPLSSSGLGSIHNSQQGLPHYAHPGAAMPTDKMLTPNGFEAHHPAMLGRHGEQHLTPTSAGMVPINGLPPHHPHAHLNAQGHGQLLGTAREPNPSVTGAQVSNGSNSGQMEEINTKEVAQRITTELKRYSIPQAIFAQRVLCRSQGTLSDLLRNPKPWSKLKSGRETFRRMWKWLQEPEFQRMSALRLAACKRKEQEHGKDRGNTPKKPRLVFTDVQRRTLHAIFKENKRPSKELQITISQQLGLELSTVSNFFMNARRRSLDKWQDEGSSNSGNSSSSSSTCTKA
Sequence of E-selectin (Homo sapiens) (P16581 whole entry, looked up): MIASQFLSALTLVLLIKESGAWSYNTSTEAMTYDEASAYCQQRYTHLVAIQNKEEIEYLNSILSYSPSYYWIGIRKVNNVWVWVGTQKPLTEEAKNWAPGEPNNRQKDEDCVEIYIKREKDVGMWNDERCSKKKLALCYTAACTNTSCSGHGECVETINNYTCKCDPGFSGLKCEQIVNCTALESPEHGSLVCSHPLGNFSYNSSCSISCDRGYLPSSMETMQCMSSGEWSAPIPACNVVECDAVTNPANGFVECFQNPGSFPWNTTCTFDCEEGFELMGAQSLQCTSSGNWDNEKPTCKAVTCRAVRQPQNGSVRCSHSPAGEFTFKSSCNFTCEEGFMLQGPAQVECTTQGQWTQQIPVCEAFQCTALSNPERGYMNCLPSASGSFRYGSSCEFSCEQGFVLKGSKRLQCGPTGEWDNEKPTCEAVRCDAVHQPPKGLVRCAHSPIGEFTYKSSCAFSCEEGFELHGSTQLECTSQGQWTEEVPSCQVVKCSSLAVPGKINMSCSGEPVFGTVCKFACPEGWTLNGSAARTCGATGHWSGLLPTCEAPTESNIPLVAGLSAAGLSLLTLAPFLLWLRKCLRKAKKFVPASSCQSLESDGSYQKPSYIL

C[Si](C)(C)O[Si](C)(C)O[Si](C)(C)C
inactive: [1] | [2] | [3]

COc1cc(CNC(=O)CCCC/C=C/C(C)C)ccc1O
inactive: [4] | [5] | [6] | [7] | [8] | [9] | [10] | [11] | [12] | [13] | [14] | [15] | [17] | CD69, CD69 (gene 969) | [18] | [19]
active: [11] 384 nM | [16] 4.62 µM and 2.9 µM | CD69, CD69 (gene 969) 27.1 µM | [19] 0.508 µM

CC[N+](CC)(CC(=O)Nc1c(C)cccc1C)Cc1ccccc1
not listed: [19]
inactive: all other assays above

CCCN[C@H]1CCc2nc(N)sc2C1
inactive: [1] | [2]

COc1ccc2ccccc2c1
inactive: [2] | [3]

CCCCCC[C@@H](O)C/C=C\CCCCCCCC(=O)O
active: [1] 160 µM | [2] 100 µM
inactive: [3]

O=[N+]([O-])c1cc(S(=O)(=O)Nc2ccccc2)ccc1Nc1ccccc1
active: [4] 26 µM and 17.8 µM | [5] 26.6 µM and 25.5 µM | [6] 24 µM and 30.5 µM | [9] 5.82 µM and 5.34 µM | [10] 30.4 µM and 31.3 µM | [11] 32.4 µM and 27 µM | [12] 32.8 µM and 32.4 µM | [13] 20 µM and 26.5 µM | [15] 29.1 µM and 28.5 µM | [16] 28.9 µM | [17] 9.74 µM | CD69, CD69 (gene 969) 22 µM and 18 µM | [19] 30.8 µM and 29.7 µM
inactive: [7] | [8] | [14] | [16] | [17] | [18]

CCCCCCCCCC/C=C/C1CC(=O)OC1=O (stereo unspecified)
active: [6] 20 µM
not listed: [19]
inactive: all other assays above

Oc1cccc2ccccc12
active: [5] 13.7 µM
not listed: [19]
inactive: all other assays above

OC(C(F)(F)F)(C(F)(F)F)C(O)(C(F)(F)F)C(F)(F)F
active: [4] 13.8 µM and 10.7 µM | [5] 22.3 µM and 27.4 µM | [6] 31.6 µM and 31.3 µM | [8] 19.3 µM and 22.6 µM | [9] 41.9 µM and 23.6 µM | [10] 5.95 µM | [11] 13.2 µM and 12.3 µM | [12] 48.3 µM | [13] 24.4 µM and 51.9 µM | [15] 23.9 µM and 23.3 µM | [16] 7.65 µM and 6.88 µM | [17] 22 µM and 21.7 µM | CD69, CD69 (gene 969) 18.5 µM and 17.7 µM | [19] 7.94 µM
inactive: [7] | [10] | [12] | [14] | [18] | [19]

O=S(=O)(O)c1cccc2ccccc12
inactive: [1] | [2] | [3]

CCCCC(CC)COC(=O)C=Cc1ccc(OC)cc1 (stereo unspecified)
active: [4] 35.3 µM and 26.2 µM | [5] 24.2 µM and 18.9 µM | [7] 6.67 µM | [9] 9.77 µM and 7.79 µM | [13] 13.2 µM | [15] 32.3 µM | [17] 32 µM and 14.8 µM | CD69, CD69 (gene 969) 26.3 µM and 18.6 µM | [18] 36.1 µM | [19] 8.08 µM
inactive: [6] | [7] | [8] | [10] | [11] | [12] | [13] | [14] | [15] | [16] | [18] | [19]
